Test results as given in ChEMBL document CHEMBL1157539, “Thousands of chemical starting points for antimalarial lead identification” (Nature, 2010).

Test system: HepG2
Assay: GSK_TCMDC: Percent inhibition of human HepG2 cell line. Test compounds present at 10uM.
Format: functional

Row | Structure (SMILES) | Inhibition
1 | Fc1ccc2[nH]c(-c3cccc(-c4ccc(CNCC5CCCO5)cc4)c3)nc2c1.O=C(O)C(F)(F)F (centres undefined) | 36%
2 | Cc1ccc(-c2nnc(Nc3ccc(OCC(N)=O)cc3)c3ccccc23)cc1S(=O)(=O)NCC1CCCO1 (centres undefined) | 0%
3 | COc1ccccc1CNC(=O)CCn1c(=O)[nH]c2ccsc2c1=O | 0%
4 | O=C1CC(C(=O)Nc2cccc(-c3cccc(-c4nc5ccccc5[nH]4)c3)c2)c2ccccc2N1 (centres undefined) | 0%
5 | COCCNCc1ccc(-c2cccc(CN(C(=O)NCCc3ccccc3)C3CCN(Cc4ccccc4)CC3)c2)cc1.O=C(O)C(F)(F)F | 25%
6 | Cc1cccc2nc(-c3cccc(-c4ccc(CN5CCC(C(N)=O)CC5)cc4)c3)[nH]c12.O=C(O)C(F)(F)F | 0%
7 | Cc1c(-c2cccc(CNCCc3ccc(Cl)cc3)c2)cnc(N)c1C.Cl | 9%
8 | O=C(CSc1nc(-c2ccccc2Cl)ns1)Nc1cccc(Cl)c1 | 0%
9 | Cc1ccc2[nH]c3c(c2c1)CC(C(=O)NCCC(C)C)NC31CCN(Cc2ccccc2)CC1 (centres undefined) | 15%
10 | CCn1c(-c2nc(-c3ccc4c(c3)OCO4)cnc2N)nc2cnccc21 | 94%
11 | CC(=O)Oc1cc(C)ccc1C1CCN(CCCCNC(=O)c2ccc(-c3ccc(C(F)(F)F)cc3)cc2)CC1 | 54%
12 | CCOC(=O)c1cnc2c(OC)cc(OC)c(Cl)c2c1Nc1cccc(C)c1 | 0%
13 | COc1ccc(Cn2c(Nc3cccc(C(F)(F)F)c3)nc3cc(C(=O)NC(C)C)cnc32)cc1Cl | 0%
14 | Cc1cccc(CC2CC(=O)N(c3ccc([N+](=O)[O-])cc3)C2=O)c1 (centres undefined) | 11%
15 | COc1ccc(-c2cc(Nc3nc(-c4cccc(Cl)c4)nc4ccccc34)ccn2)cc1 | 3%
16 | CN(C)CCC=C1c2ccccc2Sc2c(O)cc(Cl)cc21.O=C(O)/C=C\C(=O)O | 8%
17 | COc1cc(O)c2c(=O)c(OC)c(-c3cccc(Cl)c3OC3O[C@H](CO)[C@@H](O)[C@H](O)[C@H]3O)oc2c1OC (some centres undefined) | 16%
18 | COc1ccc2nccc([C@@H](O)CN3CCC(NCc4ccc(OC)c(NC=O)c4)CC3)c2c1 | 0%
19 | Cc1cccc(NC(=O)NC2CCN(CCCCCNC(=O)/C=C/c3ccc(Cl)c(Cl)c3)CC2)c1 | 34%
20 | CCNc1cc(CC)nc(Nc2ccc(C)cc2)n1 | 22%
21 | Cc1cnc2cc3c(cc2c1N1CCN(C)CC1)NCC3 | 12%
22 | Cc1c(C(=O)N(C)C)sc2c1c(=O)n(Cc1ccccc1)c(=O)n2CC(=O)Nc1ccccc1F | 13%
23 | CNCCNCc1ccc(-c2ccc(-c3nc4cc(F)ccc4[nH]3)s2)cc1.O=C(O)C(F)(F)F | 22%
24 | O=C(/C=C/c1ccc(Cl)c(Cl)c1)NCCCCN1CCCN(C(=O)Nc2cc(Cl)cc(Cl)c2)CC1 | 21%
